Measured values published in PubChem BioAssay AID1159580 (chemical genetic matrix, 2015).
Hit rate of the full screen: of about 5,500 compounds, about 2,000 (36%) were called active. Roughly 18% stayed inconclusive and do not appear here. No stated cut-off is given here; in the data, active means normalized growth mostly below about 0.91 (no sharp cut-off); inconclusive means no clear call, values can overlap the other calls; inactive means mostly above about 0.92. The list shows a part of the results.

Test: chemical genetic growth profiling, strain panel (AID 1159580);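 further: tested at 20 µM; growth read once vehicle control cultures reached saturation at 30 °C; 1 = growth at the plate median or of vehicle wells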
Conditions: growth OD

Measured: normalized growth

CC(=O)OCC(OC(C)=O)C(OC(C)=O)C(OC(C)=O)C(OC(C)=O)C(COC(C)=O)OC(C)=O (stereo not given)
inactive: S. cerevisiae deletion strains, locus YAL021C, strain ccr4, stronger effect = lower value 0.998 | S. cerevisiae deletion strains, locus YAL026C, strain drs2, stronger effect = lower value 0.993 | S. cerevisiae deletion strains, locus YAL030W, strain snc1, stronger effect = lower value 0.994 | S. cerevisiae deletion strains, locus YBL061C, strain skt5, stronger effect = lower value 0.985 | S. cerevisiae deletion strains, locus YBR009C, strain hhf1, stronger effect = lower value 0.994 | S. cerevisiae deletion strains, locus YBR021W, strain FUR4, stronger effect = lower value 1.01 | S. cerevisiae deletion strains, locus YBR023C, strain chs3, stronger effect = lower value 0.99 | S. cerevisiae deletion strains, locus YBR171W, strain sec66, stronger effect = lower value 0.985 | S. cerevisiae deletion strains, locus YBR229C, strain ROT2, stronger effect = lower value 0.996 | S. cerevisiae deletion strains, locus YBR231C, strain swc5, stronger effect = lower value 0.989 | S. cerevisiae deletion strains, locus YBR279W, strain paf1, stronger effect = lower value 0.994 | S. cerevisiae deletion strains, locus YCL011C, strain gbp2, stronger effect = lower value 0.996 | S. cerevisiae deletion strains, locus YCL016C, strain dcc1, stronger effect = lower value 0.994 | S. cerevisiae deletion strains, locus YCL029C, strain bik1, stronger effect = lower value 0.984 | S. cerevisiae deletion strains, locus YCL061C, strain MRC1, stronger effect = lower value 0.992 | S. cerevisiae deletion strains, locus YCL069W, strain vba3, stronger effect = lower value 0.999 | S. cerevisiae deletion strains, locus YCR088W, strain abp1, stronger effect = lower value 0.991 | S. cerevisiae deletion strains, locus YDL005C, strain med2, stronger effect = lower value 0.989 | S. cerevisiae deletion strains, locus YDL035C, strain GPR1, stronger effect = lower value 1.07 | S. cerevisiae deletion strains, locus YDL040C, strain nat1, stronger effect = lower value 0.98 | S. cerevisiae deletion strains, locus YDL074C, strain BRE1, stronger effect = lower value 1.09 | S. cerevisiae deletion strains, locus YDL101C, strain DUN1, stronger effect = lower value 1 | S. cerevisiae deletion strains, locus YDL185W, strain tfp1, stronger effect = lower value 0.991 | S. cerevisiae deletion strains, locus YDL192W, strain arf1, stronger effect = lower value 1.02 | S. cerevisiae deletion strains, locus YDR001C, strain nth1, stronger effect = lower value 0.99 | S. cerevisiae deletion strains, locus YDR069C, strain doa4, stronger effect = lower value 0.986 | S. cerevisiae deletion strains, locus YDR101C, strain arx1, stronger effect = lower value 1.01 | S. cerevisiae deletion strains, locus YDR137W, strain rgp1, stronger effect = lower value 1.01 | S. cerevisiae deletion strains, locus YDR150W, strain NUM1, stronger effect = lower value 1.01 | S. cerevisiae deletion strains, locus YDR159W, strain sac3, stronger effect = lower value 0.979 | S. cerevisiae deletion strains, locus YDR162C, strain NBP2, stronger effect = lower value 1.03 | S. cerevisiae deletion strains, locus YDR195W, strain ref2 0.943 | S. cerevisiae deletion strains, locus YDR297W, strain sur2, stronger effect = lower value 0.992 | S. cerevisiae deletion strains, locus YDR318W, strain mcm21, stronger effect = lower value 0.999 | S. cerevisiae deletion strains, locus YDR334W, strain swr1, stronger effect = lower value 0.983 | S. cerevisiae deletion strains, locus YDR335W, strain msn5, stronger effect = lower value 0.986 | S. cerevisiae deletion strains, locus YDR388W, stronger effect = lower value 0.983 | S. cerevisiae deletion strains, locus YDR392W, strain spt3, stronger effect = lower value 0.99 | S. cerevisiae deletion strains, locus YDR502C, strain sam2, stronger effect = lower value 0.998 | S. cerevisiae deletion strains, locus YEL003W, strain gim4, stronger effect = lower value 0.993 | S. cerevisiae deletion strains, locus YEL037C, strain rad23, stronger effect = lower value 0.989 | S. cerevisiae deletion strains, locus YEL061C, strain CIN8 (second series), stronger effect = lower value 0.979 | S. cerevisiae deletion strains, locus YER015W, strain faa2, stronger effect = lower value 0.992 | S. cerevisiae deletion strains, locus YER016W, strain bim1, stronger effect = lower value 0.988 | S. cerevisiae deletion strains, locus YER110C, stronger effect = lower value 0.963 | S. cerevisiae deletion strains, locus YER111C, strain swi4, stronger effect = lower value 0.985 | S. cerevisiae deletion strains, locus YER155C, strain BEM2 (second series), stronger effect = lower value 0.981 | S. cerevisiae deletion strains, locus YER155C, strain BEM2, stronger effect = lower value 0.972 | S. cerevisiae deletion strains, locus YER167W, strain BCK2, stronger effect = lower value 1.01 | S. cerevisiae deletion strains, locus YFR010W, strain ubp6, stronger effect = lower value 0.989 | S. cerevisiae deletion strains, locus YGL078C, strain dbp3, stronger effect = lower value 0.976 | S. cerevisiae deletion strains, locus YGL086W, strain mad1, stronger effect = lower value 1 | S. cerevisiae deletion strains, locus YGL167C, strain pmr1, stronger effect = lower value 0.998 | S. cerevisiae deletion strains, locus YGL173C, strain kem1, stronger effect = lower value 0.991 | S. cerevisiae deletion strains, locus YGL227W, strain vid30, stronger effect = lower value 0.99 | S. cerevisiae deletion strains, locus YGL240W, strain doc1, stronger effect = lower value 0.998 | S. cerevisiae deletion strains, locus YGL248W, strain PDE1, stronger effect = lower value 1.03 | S. cerevisiae deletion strains, locus YGL253W, strain hxk2, stronger effect = lower value 0.984 | S. cerevisiae deletion strains, locus YGR078C, strain PAC10, stronger effect = lower value 1.02 | S. cerevisiae deletion strains, locus YGR135W, strain pre9, stronger effect = lower value 0.964 | S. cerevisiae deletion strains, locus YGR252W, strain gcn5, stronger effect = lower value 0.996 | S. cerevisiae deletion strains, locus YHR013C, strain ard1, stronger effect = lower value 0.964 | S. cerevisiae deletion strains, locus YHR027C, strain rpn1, stronger effect = lower value 0.995 | S. cerevisiae deletion strains, locus YHR030C, strain SLT2, stronger effect = lower value 1.01 | S. cerevisiae deletion strains, locus YHR079C, strain IRE1 (second series), stronger effect = lower value 0.987 | S. cerevisiae deletion strains, locus YHR094C, strain hxt1, stronger effect = lower value 0.987 | S. cerevisiae deletion strains, locus YHR129C, strain ARP1, stronger effect = lower value 1 | S. cerevisiae deletion strains, locus YHR142W, strain chs7, stronger effect = lower value 0.983 | S. cerevisiae deletion strains, locus YHR200W, strain rpn10, stronger effect = lower value 0.986 | S. cerevisiae deletion strains, locus YIL066C, strain RNR3, stronger effect = lower value 1.02 | S. cerevisiae deletion strains, locus YIL073C, strain SPO22, stronger effect = lower value 1.06 | S. cerevisiae deletion strains, locus YIL125W, strain kgd1, stronger effect = lower value 0.976 | S. cerevisiae deletion strains, locus YIR030C, strain dcg1, stronger effect = lower value 0.978 | S. cerevisiae deletion strains, locus YJL092W, strain hpr5, stronger effect = lower value 0.998 | S. cerevisiae deletion strains, locus YJL095W, strain BCK1 (second series), stronger effect = lower value 0.985 | S. cerevisiae deletion strains, locus YJL095W, strain BCK1, stronger effect = lower value 1.05 | S. cerevisiae deletion strains, locus YJL115W, strain asf1, stronger effect = lower value 0.975 | S. cerevisiae deletion strains, locus YJL129C, strain trk1, stronger effect = lower value 0.988 | S. cerevisiae deletion strains, locus YJL134W, strain LCB3, stronger effect = lower value 1 | S. cerevisiae deletion strains, locus YJL154C, strain vps35, stronger effect = lower value 0.986 | S. cerevisiae deletion strains, locus YJL164C, strain tpk1, stronger effect = lower value 0.986 | S. cerevisiae deletion strains, locus YJL166W, strain qcr8, stronger effect = lower value 0.993 | S. cerevisiae deletion strains, locus YJL168C, strain set2, stronger effect = lower value 0.98 | S. cerevisiae deletion strains, locus YJL187C, strain SWE1 (second series), stronger effect = lower value 1.02 | S. cerevisiae deletion strains, locus YJL187C, strain SWE1, stronger effect = lower value 1 | S. cerevisiae deletion strains, locus YJR043C, strain POL32, stronger effect = lower value 1.07 | S. cerevisiae deletion strains, locus YKL009W, strain mrt4, stronger effect = lower value 1.01 | S. cerevisiae deletion strains, locus YKL068W, stronger effect = lower value 0.995 | S. cerevisiae deletion strains, locus YKL085W, strain MDH1 (second series), stronger effect = lower value 0.992 | S. cerevisiae deletion strains, locus YKL085W, strain MDH1, stronger effect = lower value 0.992 | S. cerevisiae deletion strains, locus YKL160W, strain elf1, stronger effect = lower value 0.997 | S. cerevisiae deletion strains, locus YKR001C, strain vps1, stronger effect = lower value 1.04 | S. cerevisiae deletion strains, locus YKR026C, strain gcn3, stronger effect = lower value 0.999 | S. cerevisiae deletion strains, locus YKR091W, strain srl3, stronger effect = lower value 0.991 | S. cerevisiae deletion strains, locus YLL001W, strain dnm1, stronger effect = lower value 0.989 | S. cerevisiae deletion strains, locus YLL026W, stronger effect = lower value 0.994 | S. cerevisiae deletion strains, locus YLL041C, strain sdh2, stronger effect = lower value 0.995 | S. cerevisiae deletion strains, locus YLR027C, strain aat2, stronger effect = lower value 0.995 | S. cerevisiae deletion strains, locus YLR039C, strain RIC1, stronger effect = lower value 1.2 | S. cerevisiae deletion strains, locus YLR058C, strain SHM2, stronger effect = lower value 1.02 | S. cerevisiae deletion strains, locus YLR102C, strain apc9, stronger effect = lower value 0.975 | S. cerevisiae deletion strains, locus YLR221C, strain rsa3, stronger effect = lower value 0.999 | S. cerevisiae deletion strains, locus YLR258W, strain gsy2, stronger effect = lower value 0.994 | S. cerevisiae deletion strains, locus YLR262C, strain YPT6 (second series), stronger effect = lower value 1.01 | S. cerevisiae deletion strains, locus YLR268W, strain sec22, stronger effect = lower value 1.04 | S. cerevisiae deletion strains, locus YLR320W, strain mms22, stronger effect = lower value 0.992 | S. cerevisiae deletion strains, locus YLR330W, strain CHS5, stronger effect = lower value 1 | S. cerevisiae deletion strains, locus YLR342W, strain FKS1, stronger effect = lower value 0.987 | S. cerevisiae deletion strains, locus YLR357W, strain rsc2, stronger effect = lower value 0.982 | S. cerevisiae deletion strains, locus YLR370C, strain arc18, stronger effect = lower value 0.99 | S. cerevisiae deletion strains, locus YLR371W, strain rom2, stronger effect = lower value 0.989 | S. cerevisiae deletion strains, locus YLR384C, strain iki3, stronger effect = lower value 1 | S. cerevisiae deletion strains, locus YLR418C, strain cdc73, stronger effect = lower value 1.01 | S. cerevisiae deletion strains, locus YML016C, strain PPZ1, stronger effect = lower value 1.01 | S. cerevisiae deletion strains, locus YML032C, strain rad52, stronger effect = lower value 0.993 | S. cerevisiae deletion strains, locus YML120C, strain ndi1, stronger effect = lower value 0.985 | S. cerevisiae deletion strains, locus YML124C, strain tub3, stronger effect = lower value 0.99 | S. cerevisiae deletion strains, locus YMR058W, strain fet3, stronger effect = lower value 0.994 | S. cerevisiae deletion strains, locus YMR078C, strain ctf18, stronger effect = lower value 0.981 | S. cerevisiae deletion strains, locus YMR125W, strain sto1, stronger effect = lower value 0.975 | S. cerevisiae deletion strains, locus YMR129W, stronger effect = lower value 0.991 | S. cerevisiae deletion strains, locus YMR205C, strain PFK2, stronger effect = lower value 0.985 | S. cerevisiae deletion strains, locus YMR223W, strain ubp8, stronger effect = lower value 0.993 | S. cerevisiae deletion strains, locus YMR231W, strain pep5, stronger effect = lower value 1 | S. cerevisiae deletion strains, locus YMR307W, strain GAS1, stronger effect = lower value 1.09 | S. cerevisiae deletion strains, locus YNL067W, strain RPL9B, stronger effect = lower value 1.01 | S. cerevisiae deletion strains, locus YNL071W, strain lat1, stronger effect = lower value 0.99 | S. cerevisiae deletion strains, locus YNL128W, strain TEP1, stronger effect = lower value 1 | S. cerevisiae deletion strains, locus YNL209W, strain ssb2, stronger effect = lower value 0.998 | S. cerevisiae deletion strains, locus YNL233W, strain BNI4, stronger effect = lower value 1.03 | S. cerevisiae deletion strains, locus YNL248C, strain rpa49, stronger effect = lower value 1.01 | S. cerevisiae deletion strains, locus YNL250W, strain rad50, stronger effect = lower value 0.978 | S. cerevisiae deletion strains, locus YNL271C, strain bni1, stronger effect = lower value 0.998 | S. cerevisiae deletion strains, locus YNL298W, strain CLA4, stronger effect = lower value 0.987 | S. cerevisiae deletion strains, locus YNL307C, strain MCK1, stronger effect = lower value 0.977 | S. cerevisiae deletion strains, locus YNL322C, strain KRE1 (second series), stronger effect = lower value 0.993 | S. cerevisiae deletion strains, locus YNR049C, strain mso1, stronger effect = lower value 0.975 | S. cerevisiae deletion strains, locus YNR052C, strain pop2, stronger effect = lower value 0.962 | S. cerevisiae deletion strains, locus YOL006C, strain TOP1, stronger effect = lower value 1.27 | S. cerevisiae deletion strains, locus YOL012C, strain htz1 1.05 | S. cerevisiae deletion strains, locus YOL147C, strain pex11, stronger effect = lower value 0.997 | S. cerevisiae deletion strains, locus YOR001W, strain rrp6, stronger effect = lower value 0.997 | S. cerevisiae deletion strains, locus YOR061W, strain CKA2, stronger effect = lower value 0.997 | S. cerevisiae deletion strains, locus YOR069W, strain VPS5, stronger effect = lower value 1.01 | S. cerevisiae deletion strains, locus YOR070C, strain gyp1, stronger effect = lower value 0.99 | S. cerevisiae deletion strains, locus YOR080W, strain dia2, stronger effect = lower value 0.985 | S. cerevisiae deletion strains, locus YOR083W, strain WHI5, stronger effect = lower value 0.995 | S. cerevisiae deletion strains, locus YOR106W, strain vam3, stronger effect = lower value 0.989 | S. cerevisiae deletion strains, locus YOR136W, strain idh2, stronger effect = lower value 0.973 | S. cerevisiae deletion strains, locus YOR144C, strain elg1, stronger effect = lower value 0.975 | S. cerevisiae deletion strains, locus YOR184W, strain ser1, stronger effect = lower value 1.06 | S. cerevisiae deletion strains, locus YOR265W, strain rbl2, stronger effect = lower value 0.983 | S. cerevisiae deletion strains, locus YOR270C, strain vph1, stronger effect = lower value 0.981 | S. cerevisiae deletion strains, locus YOR290C, strain snf2, stronger effect = lower value 0.978 | S. cerevisiae deletion strains, locus YOR316C, strain cot1, stronger effect = lower value 0.987 | S. cerevisiae deletion strains, locus YPL051W, strain arl3, stronger effect = lower value 0.995 | S. cerevisiae deletion strains, locus YPL078C, strain atp4, stronger effect = lower value 0.993 | S. cerevisiae deletion strains, locus YPL106C, strain sse1, stronger effect = lower value 1.01 | S. cerevisiae deletion strains, locus YPL240C, strain hsp82, stronger effect = lower value 0.996 | S. cerevisiae deletion strains, locus YPR119W, strain clb2, stronger effect = lower value 0.989 | S. cerevisiae deletion strains, locus YPR141C, strain kar3, stronger effect = lower value 0.997 | S. cerevisiae deletion strains, locus YPR163C, strain tif3, stronger effect = lower value 0.998 | S. cerevisiae deletion strains, locus YPR167C, strain met16, stronger effect = lower value 0.962 | S. cerevisiae deletion strains, strain wtn01, stronger effect = lower value 1.03 | S. cerevisiae strains, strain wild type, stronger effect = lower value 1.04
